± gives the standard deviation of the averaged measurements.
Key:
Test in all cases: relative enzymatic activity vs untreated control (fraction); higher = less inhibition
Details in all cases: 100 µM; incubation time: 2 h at 37 C
[1] = test system: DNA gyrase
Procedure: (§1)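 In vitro enzymatic inhibition assays (ProFoldin kits) for 12 purified essential E. coli enzymes or complexes, each treated with 218 active antibacterial compounds at 100 µM for 2 h at 37°C. Read-outs were fluorescence or absorbance (phosphate detection, dye binding), converted to activity via standard curves and expressed relative to untreated DMSO controls.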

[2] = biological target: DNA helicase (UniProt P0ACB1)
DNA helicase, sequence (P0ACB1 whole entry): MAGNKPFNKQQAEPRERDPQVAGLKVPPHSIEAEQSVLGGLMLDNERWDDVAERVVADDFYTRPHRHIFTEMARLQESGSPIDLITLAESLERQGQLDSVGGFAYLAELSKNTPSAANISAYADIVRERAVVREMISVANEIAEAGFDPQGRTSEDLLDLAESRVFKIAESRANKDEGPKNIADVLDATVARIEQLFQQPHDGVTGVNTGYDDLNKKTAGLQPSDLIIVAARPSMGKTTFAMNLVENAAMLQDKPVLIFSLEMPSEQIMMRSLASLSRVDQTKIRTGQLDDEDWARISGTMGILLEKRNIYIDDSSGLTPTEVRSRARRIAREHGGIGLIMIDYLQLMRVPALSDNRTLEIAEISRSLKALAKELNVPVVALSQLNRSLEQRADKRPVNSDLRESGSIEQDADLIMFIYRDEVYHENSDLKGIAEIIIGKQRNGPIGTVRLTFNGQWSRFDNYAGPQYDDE
Procedure: as §1

[3] = biological target: DNA ligase (UniProt B1XA82)
DNA ligase, sequence (B1XA82 whole entry): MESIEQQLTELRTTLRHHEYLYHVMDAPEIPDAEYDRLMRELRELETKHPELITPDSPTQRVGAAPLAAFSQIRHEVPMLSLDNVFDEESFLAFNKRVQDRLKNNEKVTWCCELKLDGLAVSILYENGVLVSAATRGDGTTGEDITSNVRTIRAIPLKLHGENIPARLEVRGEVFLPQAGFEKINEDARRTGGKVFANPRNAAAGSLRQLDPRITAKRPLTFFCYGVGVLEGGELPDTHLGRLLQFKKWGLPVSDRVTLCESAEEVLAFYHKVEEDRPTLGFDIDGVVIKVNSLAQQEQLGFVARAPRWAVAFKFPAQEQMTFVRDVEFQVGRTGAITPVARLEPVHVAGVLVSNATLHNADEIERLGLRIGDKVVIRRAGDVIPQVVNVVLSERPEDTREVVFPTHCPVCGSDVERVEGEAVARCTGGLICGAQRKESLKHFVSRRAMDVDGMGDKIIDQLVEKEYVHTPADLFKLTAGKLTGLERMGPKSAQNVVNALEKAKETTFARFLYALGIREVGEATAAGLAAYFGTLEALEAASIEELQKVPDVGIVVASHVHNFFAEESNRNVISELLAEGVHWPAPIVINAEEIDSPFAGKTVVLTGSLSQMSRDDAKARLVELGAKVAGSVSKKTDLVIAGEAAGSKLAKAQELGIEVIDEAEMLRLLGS
Procedure: as §1

[4] = biological target: DNA polymerase (UniProt P10443)
DNA polymerase, sequence (P10443 whole entry): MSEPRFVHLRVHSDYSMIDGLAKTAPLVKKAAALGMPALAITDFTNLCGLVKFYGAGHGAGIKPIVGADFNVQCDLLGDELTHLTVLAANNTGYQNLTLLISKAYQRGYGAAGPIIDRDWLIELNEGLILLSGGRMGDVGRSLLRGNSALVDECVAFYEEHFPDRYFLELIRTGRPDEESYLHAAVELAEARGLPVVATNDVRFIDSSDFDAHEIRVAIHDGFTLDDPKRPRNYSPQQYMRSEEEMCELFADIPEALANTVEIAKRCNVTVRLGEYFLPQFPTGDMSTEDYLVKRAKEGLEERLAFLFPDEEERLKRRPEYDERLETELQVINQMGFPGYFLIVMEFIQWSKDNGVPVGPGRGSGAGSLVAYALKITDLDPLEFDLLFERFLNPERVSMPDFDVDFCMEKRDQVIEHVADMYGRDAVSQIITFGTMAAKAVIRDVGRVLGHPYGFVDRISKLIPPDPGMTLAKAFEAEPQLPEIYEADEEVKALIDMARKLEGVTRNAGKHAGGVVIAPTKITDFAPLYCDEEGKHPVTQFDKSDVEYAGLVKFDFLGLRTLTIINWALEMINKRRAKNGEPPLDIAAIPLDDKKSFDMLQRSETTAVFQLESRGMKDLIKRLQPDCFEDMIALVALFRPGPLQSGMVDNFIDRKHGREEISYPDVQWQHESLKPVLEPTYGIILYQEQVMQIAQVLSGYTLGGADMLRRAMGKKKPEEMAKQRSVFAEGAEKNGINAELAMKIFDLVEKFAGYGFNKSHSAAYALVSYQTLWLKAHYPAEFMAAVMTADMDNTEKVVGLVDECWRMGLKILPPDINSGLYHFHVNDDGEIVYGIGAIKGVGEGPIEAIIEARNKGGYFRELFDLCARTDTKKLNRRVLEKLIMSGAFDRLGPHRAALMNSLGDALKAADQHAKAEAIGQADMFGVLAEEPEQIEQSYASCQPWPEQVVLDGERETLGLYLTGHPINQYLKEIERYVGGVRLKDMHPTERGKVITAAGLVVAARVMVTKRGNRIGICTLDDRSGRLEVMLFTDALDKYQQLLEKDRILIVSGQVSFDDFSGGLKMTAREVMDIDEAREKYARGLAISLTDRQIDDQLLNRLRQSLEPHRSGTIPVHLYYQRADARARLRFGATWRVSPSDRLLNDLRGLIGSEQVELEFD
Procedure: as §1

[5] = biological target: DNA primase (UniProt P0ABS7)
DNA primase, sequence (P0ABS7 whole entry): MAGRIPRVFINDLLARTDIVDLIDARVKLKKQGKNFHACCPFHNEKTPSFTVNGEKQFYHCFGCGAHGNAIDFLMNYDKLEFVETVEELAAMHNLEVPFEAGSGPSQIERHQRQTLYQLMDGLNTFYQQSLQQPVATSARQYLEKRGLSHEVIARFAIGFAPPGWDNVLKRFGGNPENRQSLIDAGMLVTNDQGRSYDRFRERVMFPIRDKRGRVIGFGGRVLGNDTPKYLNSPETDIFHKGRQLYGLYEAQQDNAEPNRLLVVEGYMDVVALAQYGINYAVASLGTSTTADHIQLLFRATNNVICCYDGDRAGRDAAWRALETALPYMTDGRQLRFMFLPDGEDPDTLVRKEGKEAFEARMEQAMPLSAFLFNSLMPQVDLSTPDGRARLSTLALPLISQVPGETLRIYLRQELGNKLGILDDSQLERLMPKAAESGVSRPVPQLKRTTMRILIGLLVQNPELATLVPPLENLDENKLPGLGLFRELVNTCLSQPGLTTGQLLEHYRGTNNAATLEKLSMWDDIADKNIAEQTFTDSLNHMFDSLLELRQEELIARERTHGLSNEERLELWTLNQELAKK
Procedure: as §1

[6] = biological target: GlmU (UniProt A7ZTU1)
GlmU, sequence (A7ZTU1 whole entry, looked up): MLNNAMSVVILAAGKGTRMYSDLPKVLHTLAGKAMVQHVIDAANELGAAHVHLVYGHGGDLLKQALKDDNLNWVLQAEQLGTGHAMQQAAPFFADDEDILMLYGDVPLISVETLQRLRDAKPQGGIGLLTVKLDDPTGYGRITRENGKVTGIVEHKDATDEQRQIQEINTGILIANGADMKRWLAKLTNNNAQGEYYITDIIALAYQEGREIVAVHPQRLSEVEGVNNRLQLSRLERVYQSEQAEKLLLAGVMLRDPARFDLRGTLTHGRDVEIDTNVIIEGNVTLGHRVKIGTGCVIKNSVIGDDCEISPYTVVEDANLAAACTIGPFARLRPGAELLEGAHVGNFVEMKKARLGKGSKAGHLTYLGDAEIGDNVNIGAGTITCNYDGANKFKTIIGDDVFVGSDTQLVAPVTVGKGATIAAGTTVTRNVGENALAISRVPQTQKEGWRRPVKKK
Procedure: as §1

[7] = biological target: Guanlyate kinase (UniProt Q0TBG1)
Guanlyate kinase, sequence (Q0TBG1 whole entry): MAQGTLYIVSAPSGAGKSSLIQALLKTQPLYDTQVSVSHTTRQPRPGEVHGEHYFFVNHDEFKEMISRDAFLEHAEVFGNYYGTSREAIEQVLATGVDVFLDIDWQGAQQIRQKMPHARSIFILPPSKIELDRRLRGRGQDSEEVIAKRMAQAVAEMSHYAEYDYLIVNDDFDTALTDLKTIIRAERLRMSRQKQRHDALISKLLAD
Procedure: as §1

[8] = biological target: MurA (UniProt Q3YX52)
MurA, sequence (Q3YX52 whole entry): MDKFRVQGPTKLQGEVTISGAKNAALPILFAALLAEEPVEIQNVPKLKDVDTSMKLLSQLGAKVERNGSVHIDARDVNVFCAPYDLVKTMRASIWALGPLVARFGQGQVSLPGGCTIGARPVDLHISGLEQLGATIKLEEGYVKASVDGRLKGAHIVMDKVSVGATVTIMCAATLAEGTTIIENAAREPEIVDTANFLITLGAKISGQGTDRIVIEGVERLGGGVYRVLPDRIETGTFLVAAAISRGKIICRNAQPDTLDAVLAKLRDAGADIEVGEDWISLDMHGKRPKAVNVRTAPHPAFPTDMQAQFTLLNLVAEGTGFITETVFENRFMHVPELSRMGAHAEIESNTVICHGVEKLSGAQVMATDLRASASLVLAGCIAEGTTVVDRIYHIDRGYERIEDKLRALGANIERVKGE
Procedure: as §1

[9] = biological target: T1, MurD (UniProt P14900)
T1 sequence (whole entry): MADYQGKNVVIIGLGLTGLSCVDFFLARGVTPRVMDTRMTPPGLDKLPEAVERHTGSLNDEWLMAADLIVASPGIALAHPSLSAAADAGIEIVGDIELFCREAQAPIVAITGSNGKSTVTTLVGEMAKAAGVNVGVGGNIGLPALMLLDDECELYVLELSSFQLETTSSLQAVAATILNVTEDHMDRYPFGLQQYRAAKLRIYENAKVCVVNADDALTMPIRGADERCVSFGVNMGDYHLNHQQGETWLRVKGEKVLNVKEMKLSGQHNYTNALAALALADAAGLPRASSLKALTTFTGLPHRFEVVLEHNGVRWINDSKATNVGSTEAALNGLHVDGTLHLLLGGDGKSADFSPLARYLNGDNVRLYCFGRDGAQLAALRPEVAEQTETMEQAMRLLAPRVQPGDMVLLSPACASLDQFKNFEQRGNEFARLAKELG
Procedure: as §1

[10] = biological target: T2, MurF (UniProt P11880)
T2 sequence (whole entry): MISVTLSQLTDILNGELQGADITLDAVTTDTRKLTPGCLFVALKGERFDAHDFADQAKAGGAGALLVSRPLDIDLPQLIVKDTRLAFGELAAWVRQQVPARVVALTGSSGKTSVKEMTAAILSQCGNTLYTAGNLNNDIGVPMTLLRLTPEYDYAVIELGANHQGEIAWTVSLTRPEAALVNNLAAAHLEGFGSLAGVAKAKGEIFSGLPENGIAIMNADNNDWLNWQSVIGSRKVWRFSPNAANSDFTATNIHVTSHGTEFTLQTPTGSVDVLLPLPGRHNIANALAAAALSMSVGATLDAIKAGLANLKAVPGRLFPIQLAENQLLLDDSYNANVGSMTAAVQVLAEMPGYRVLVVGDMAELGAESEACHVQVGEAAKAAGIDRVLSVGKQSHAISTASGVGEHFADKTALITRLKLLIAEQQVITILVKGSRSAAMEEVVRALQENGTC
Procedure: as §1

[11] = test system: RNA polymerase
Procedure: as §1

Compound	relative enzymatic activity [1]	relative enzymatic activity [2]	relative enzymatic activity [3]	relative enzymatic activity [4]	relative enzymatic activity [5]	relative enzymatic activity [6]	relative enzymatic activity [7]	relative enzymatic activity [8]	relative enzymatic activity [9]	relative enzymatic activity [10]	relative enzymatic activity [11]
C[C@H]1c2cccc(O)c2C(=O)C2=C(O)[C@]3(O)C(=O)[C@@H](C(N)=O)C(=O)[C@@H](N(C)C)[C@@H]3[C@@H](O)[C@@H]21	0.782 ± 0.34	0.508 ± 0.05	0.954 ± 0.14	1.17 ± 0.29	0.8317 ± 0.0057	0.934 ± 0.018	0.958 ± 0.081	0.673 ± 0.19	0.601 ± 0.41	0.937 ± 0.26	0.882 ± 0.078
COC12C(COC(N)=O)C3=C(C(=O)C(C)=C(N)C3=O)N1CC1NC12 (stereo not drawn)	1.01 ± 0.063	0.964 ± 0.15	1.03 ± 0.025	1.31 ± 0.47	0.728 ± 0.2	1.02 ± 0.018	1.05 ± 0.032	0.264 ± 0.12	0.589 ± 0.41	1.01 ± 0.23	0.882 ± 0.01
NC(=O)[C@@H]1CC[C@@H]2CN1C(=O)N2OS(=O)(=O)O	0.771 ± 0.26	0.552 ± 0.18	0.834 ± 0.21	0.501 ± 0.71	0.803 ± 0.037	0.998 ± 0.01	0.947 ± 0.072	0.699 ± 0.17	0.604 ± 0.42	0.976 ± 0.22	0.809 ± 0.13
CCOC(=O)CCC(=O)O[C@H]1[C@H](O[C@@H]2[C@@H](C)[C@H](O[C@H]3C[C@@](C)(OC)[C@@H](O)[C@H](C)O3)[C@@H](C)C(=O)O[C@H](CC)[C@@](C)(O)[C@H](O)[C@@H](C)C(=O)[C@H](C)C[C@@]2(C)O)O[C@H](C)C[C@@H]1N(C)C	0.685 ± 0.3	0.691 ± 0.34	0.982 ± 0.061	1.17 ± 0.28	0.835 ± 0.0032	1.018 ± 0.0098	0.941 ± 0.052	0.816 ± 0.11	0.599 ± 0.4	0.961 ± 0.23	0.831 ± 0.037
CO/N=C(\C(=O)N[C@@H]1C(=O)N2C(C(=O)O)=C(C[N+]3(C)CCCC3)CS[C@H]12)c1csc(N)n1	0.284 ± 0.099	0.202 ± 0.28	1.11 ± 0.05	1.12 ± 0.18	0.722 ± 0.012	0.943 ± 0.023	1.06 ± 0.074	0.144 ± 0.026	0.591 ± 0.42	1.15 ± 0.066	0.575 ± 0.11
CCC(C)C1NC(=O)C(CCNCS(=O)(=O)[O-])NC(=O)C(NC(=O)C(CCNCS(=O)(=O)[O-])NC(=O)C(NC(=O)C(CCNCS(=O)(=O)[O-])NC(=O)CCCCC(C)C)C(C)O)CCNC(=O)C(C(C)O)NC(=O)C(CCNCS(=O)(=O)[O-])NC(=O)C(CCNCS(=O)(=O)[O-])NC(=O)C(C(C)CC)NC1=O.[Na+].[Na+].[Na+].[Na+].[Na+] (stereo not drawn)	1.1 ± 0.088	0.615 ± 0.27	1.08 ± 0.17	1.32 ± 0.34	0.766 ± 0.23	0.983 ± 0.022	1 ± 0.023	0.564 ± 0.14	0.591 ± 0.39	1.03 ± 0.3	0.919 ± 0.029
C=CC1=C(C(=O)O)N2C(=O)[C@@H](NC(=O)/C(=N\OCC(=O)O)c3csc(N)n3)[C@H]2SC1	0.321 ± 0.084	0.432 ± 0.089	0.941 ± 0.17	1.06 ± 0.23	0.662 ± 0.021	1.046 ± 0.0058	0.886 ± 0.1	0.0787 ± 0.0056	0.606 ± 0.41	0.954 ± 0.18	0.822 ± 0.32
Nc1ncn(C2OC(CO)C(O)C2O)c(=O)n1 (stereo not drawn)	0.722 ± 0.32	0.653 ± 0.16	1.318 ± 0.003	1.27 ± 0.31	0.709 ± 0.21	1.14 ± 0.13	0.934 ± 0.14	0.786 ± 0.13	0.61 ± 0.4	0.987 ± 0.21	1.01 ± 0.18
Cn1nnnc1SCC1=C(C(=O)[O-])N2C(=O)C(NC(=O)C(O)c3ccccc3)C2SC1.[Na+] (stereo not drawn)	0.841 ± 0.26	0.638 ± 0.12	1.42 ± 0.27	1.19 ± 0.25	0.689 ± 0.18	1.16 ± 0.18	0.942 ± 0.17	0.0762 ± 0.016	0.636 ± 0.44	0.988 ± 0.21	1.16 ± 0.45
CCn1cc(C(=O)O)c(=O)c2cc(F)c(N3CCN(C(=S)Nc4cc(C(F)(F)F)ccc4Cl)CC3)cc21	0.0352 ± 0.05	0.303 ± 0.029	0.85 ± 0.036	0.51 ± 0.72	1.49 ± 0.75	1.03 ± 0.024	0.915 ± 0.081	0.654 ± 0.18	0.629 ± 0.41	0.996 ± 0.24	1.17 ± 0.075
N[C@@H]1CN(c2c(F)cc3c(=O)c(C(=O)O)cn([C@@H]4C[C@@H]4F)c3c2Cl)CC12CC2	0.186 ± 0.26	0.435 ± 0.025	0.852 ± 0.06	1.1 ± 0.085	0.84 ± 0.012	0.987 ± 0.012	1 ± 0.11	0.524 ± 0.094	0.591 ± 0.41	1.31 ± 0.28	0.979 ± 0.15
NCC1OC(OC2C(N)CC(N)C(OC3OC(CO)C(O)C(N)C3O)C2O)C(N)CC1O (stereo not drawn)	1.2 ± 0.12	0.45 ± 0.37	1.02 ± 0.084	1.33 ± 0.47	0.71 ± 0.18	0.979 ± 0.048	1 ± 0.013	0.82 ± 0.12	0.611 ± 0.4	0.932 ± 0.15	0.809 ± 0.04
CC(=O)OCC1=C(C(=O)[O-])N2C(=O)C(NC(=O)Cc3cccs3)C2SC1.[Na+] (stereo not drawn)	0.626 ± 0.6	0.395 ± 0.012	1.26 ± 0.12	1.09 ± 0.26	0.713 ± 0.036	1 ± 0.084	0.974 ± 0.057	0.0754 ± 0.023	0.597 ± 0.38	0.958 ± 0.23	0.622 ± 0.13
CN1CCN(c2c(F)cc3c(=O)c(C(=O)O)cn4c3c2SCC4)CC1	0.0039 ± 0.0055	0.623 ± 0.2	1.02 ± 0.03	1.21 ± 0.25	0.807 ± 0.022	0.952 ± 0.026	0.926 ± 0.19	0.7644 ± 0.0074	0.608 ± 0.44	0.899 ± 0.27	0.844 ± 0.023
CN(C)C1C(O)=C(C(N)=O)C(=O)C2(O)C(O)=C3C(=O)c4c(O)cccc4C(C)(O)C3C(O)C12.Cl (stereo not drawn)	0.0137 ± 0.019	0.171 ± 0.03	0.908 ± 0.21	0.4407 ± 0.0041	0.517 ± 0.0096	1.02 ± 0.013	0.521 ± 0.0059	0.0726 ± 0.028	0.635 ± 0.42	1.02 ± 0.25	0.177 ± 0.017
C=C1c2cccc(O)c2C(=O)[C@@H]2C(=O)[C@]3(O)C(=O)[C@@H](C(N)=O)C(=O)[C@@H](N(C)C)[C@@H]3[C@@H](O)[C@H]12	0.554 ± 0.29	0.33 ± 0.051	0.848 ± 0.095	1.04 ± 0.31	0.707 ± 0.056	1.03 ± 0.018	0.679 ± 0.018	0.0871 ± 0.016	0.638 ± 0.46	1.06 ± 0.24	0.619 ± 0.015
COC(=O)N/N=C/c1c[n+]([O-])c2ccccc2[n+]1[O-]	0.905 ± 0.076	0.651 ± 0.26	0.933 ± 0.14	1.16 ± 0.23	0.803 ± 0.018	1.012 ± 0.0043	0.591 ± 0.026	0.719 ± 0.12	0.604 ± 0.4	0.913 ± 0.27	0.789 ± 0.081
NCCC(O)C(=O)NC1CC(N)C(OC2OC(CN)C(O)C(O)C2O)C(O)C1OC1OC(CO)C(O)C(N)C1O.O (stereo not drawn)	0.693 ± 0.16	0.562 ± 0.14	0.998 ± 0.06	0.875 ± 0.12	0.824 ± 0.023	0.994 ± 0.011	0.647 ± 0.01	0.963 ± 0.055	0.564 ± 0.37	0.962 ± 0.21	0.434 ± 0.49
